# PubChem BioAssay (EPA / NIEHS)
# Where “and” joins values, the source holds several entries; their conditions need not be identical. Equal values may be shown once. Inconclusive results are not listed. Some structures have more than one record in an assay (separate samples or runs), and their calls can disagree. Calls of active or inactive are those of the source. The calls were made as follows: active = hit-call score of the fitted dose curve at least 0.9, where 1 is the maximum; inconclusive = response in the unintended direction; inactive = score below 0.9.
# Read-out: Cytochrome P450 2B6 (Homo sapiens) (UniProt P20813)
# Assay: CLD_CYP2B6_6hr: CellzDirect (CLD) Gene Expression Assay for xenobiotic metabolism (CYP2B6) at 6 hours (AID 2283677);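 also: actives raise CYP2B6 transcript above DMSO baseline so AC50 marks an inducer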
# Experimental: CLD_6hr is a cell-based, multiplexed-readout assay that uses hepatocyte, a human liver primary cell, with measurements taken at 6 hours after chemical dosing in a 96-well plate.CLD_CYP2B6_6hr is one of 16 assay component(s) measured or calculated from the CLD_6hr assay. It is designed to make measurements of mRNA induction, a form of inducible reporter, as detected with chemiluminescence signals by Quantitative Nuclease Protection Assay (qNPA) technology.Data from the assay component CLD_CYP2B6_6hr was analyzed at the endpoint, CLD_CYP2B6_6hr, in the positive analysis fitting direction relative to DMSO as the negative control and baseline of activity. Using a type of inducible reporter, gain-of-signal activity can be used to understand changes in the reporter gene as they relate to the gene CYP2B6. Furthermore, this assay endpoint can be referred to as a primary readout. To generalize the intended target to other relatable targets, this assay endpoint is annotated to the cyp intended target family, where subfamily is xenobiotic metabolism.
# Human hepatocyte cultures were treated daily for two consecutive days with fresh dosing solutions containing appropriate concentrations of the 320 ToxCast chemicals (chemical identities were blinded to CellzDirect and other ToxCast collaborators), vehicle control (0.2% DMSO), and positive control inducers as summarized in Table 1. Due to the large number of treatment groups and chemicals examined, the ToxCast chemicals were divided into two groups (spanning two independent cultures of hepatocytes from separate donor preparations (Hu778: ToxCast plates 1 and 2; Hu776: ToxCast plates 3 and 4). Each preparation of human hepatocyte cultures was treated with respective vehicle control, medium only control, set of six positive controls/reference chemicals for the five hepatic receptor pathways, and a subset of eight of the ToxCast chemicals (indoxacarb, pyrithiobac-sodium, norflurazon, cyhalofop-butyl, methomyl, thiram, acetochlor, and propiconazole). These replicate data, coupled with internal replicates designed within the blinded ToxCast chemical library, provided additional data to evaluate interindividual differences between hepatocyte preparations and their potential impact on chemical profiles.Cell morphology and integrity were evaluated using phase-contrast microscopy as an indicator of hepatocyte cell health (Tyson & Green, 1987). Cultures for each treatment group (i.e., media, vehicle [0.2% DMSO], positive control inducers [multiple concentrations], and the ToxCast chemicals [multiple concentrations]) were observed and cell morphology was assessed relative to vehicle control cultures at each harvest time point (0, 6, 24, or 48 h). […] Images were evaluated at the conclusion of the study to assess changes in cell integrity and account for the effects of chemical exposure on uncharacteristic changes in concentration-dependent gene expression profiles. The results from these determinations of apparent cytotoxicity were annotated (yes/no) alongside the corresponding qNPA data for reference.At the conclusion of each treatment period, hepatocyte cultures (96-well) were washed with 1 volume of HBSS, lysed by addition of 25 ul ArrayPlate lysis buffer (HTG, Tucson, AZ), and 70 ul/well of Denaturation Oil, denatured by incubation at 95C for 10 min, and frozen at approximately -70C until analysis by nuclease protection assay (qNPA) (Roberts et al., 2007). For qNPA analysis, cell lysates were thawed at 50C for approximately 30 min, qNPA probes were added, and samples were incubated at 95C for 10 min to begin the detection process by denaturing the target RNA, dissociating the duplexes and secondary structure hybridization. At the conclusion of the hybridization period, S1 nuclease reagent was added to each sample to digest all nonprotected nucleotides at 50C for 60-90 min. […]
SMILES,AC50,outcome
O=C(Nc1ccccc1)Nc1ccnc(Cl)c1,20 µM (active),–
COc1ccc(C(c2ccc(OC)cc2)C(Cl)(Cl)Cl)cc1,7.31 µM (active),–
COc1nc(C)nc(NC(=O)NS(=O)(=O)c2ccccc2CCC(F)(F)F)n1,3.21 µM (active) and 1.89 µM (active),–
C=CCC1=C(C)C(OC(=O)C2C(C=C(C)C)C2(C)C)CC1=O (stereo not given),2.82 µM (active),–
CCOc1cc(Oc2ccc(C(F)(F)F)cc2Cl)ccc1[N+](=O)[O-],2.75 µM (active),–
CC(Oc1ccc(Cl)cc1Cl)C(=O)O (stereo not given),–,inactive
C=CC1(C)OC(=O)N(c2cc(Cl)cc(Cl)c2)C1=O (stereo not given),8.32 µM (active),–
N#Cc1cc(Br)c(O)c(Br)c1,–,inactive
CNC(=S)S,–,inactive
COP(=S)(OC)Oc1nc(Cl)c(Cl)cc1Cl,6.24 µM (active),–
CCNc1nc(Cl)nc(NC(C)C)n1,2.99 µM (active),–
Cc1ccc(-c2c(Cl)nc(C#N)n2S(=O)(=O)N(C)C)cc1,1.88 µM (active),–
CCCCNC(=O)n1c(NC(=O)OC)nc2ccccc21,4.17 µM (active),–
CCOC(=O)C(Cl)Cc1cc(-n2nc(C)n(C(F)F)c2=O)c(F)cc1Cl (stereo not given),3.01 µM (active),–
COc1nc(NC(C)C)nc(NC(C)C)n1,4.18 µM (active),–
N#Cc1nn(-c2c(Cl)cc(C(F)(F)F)cc2Cl)c(N)c1S(=O)C(F)(F)F (stereo not given),2.91 µM (active),–
CCNc1nc(Cl)nc(NCC)n1,7.74 µM (active),–
N#CC(CCc1ccc(Cl)cc1)(Cn1cncn1)c1ccccc1 (stereo not given),0.446 µM (active),–
CC(C)Oc1cc(-n2nc(C(C)(C)C)oc2=O)c(Cl)cc1Cl,1.9 µM (active),–

SMILES,AC50,outcome
CCCCNC(=O)OCC#CI,0.838 µM (active),inactive
COC(=O)C=C(C)OP(=O)(OC)OC,–,inactive
CCc1nn(C)c(C(=O)NCc2ccc(C(C)(C)C)cc2)c1Cl,–,inactive
CCCCC(CC)COC(=O)c1ccccc1C(=O)OCC(CC)CCCC (stereo not given),4.09 µM (active),–
CCCC1COC(Cn2cncn2)(c2ccc(Cl)cc2Cl)O1 (stereo not given),0.759 µM (active),–
CNC(=O)ON=CC(C)(C)SC,–,inactive
CCOC(=O)CC(SP(=S)(OC)OC)C(=O)OCC (stereo not given),–,inactive
CC1=C(C(=O)Nc2ccccc2)SCCO1,15.2 µM (active),–
C#CCOS(=O)OC1CCCCC1Oc1ccc(C(C)(C)C)cc1 (stereo not given),1.9 µM (active),–
CCOP(=S)(OCC)SCn1c(=O)oc2cc(Cl)ccc21,1.61 µM (active),–
OC(c1ccc(Cl)cc1)(c1cncnc1)c1ccccc1Cl (stereo not given),0.442 µM (active),–
O=C(O)c1nc(Cl)ccc1Cl,–,inactive
O=C(O)COc1nc(Cl)c(Cl)cc1Cl,–,inactive
COc1cnc(OC)n2nc(NS(=O)(=O)c3c(OCC(F)F)cccc3C(F)(F)F)nc12,–,inactive
CCCCOC(=O)c1ccccc1C(=O)OCCCC,–,inactive
COC(=O)C(C)Oc1ccc(Oc2ccc(Cl)cc2Cl)cc1 (stereo not given),3.09 µM (active) and 7.54 µM (active),inactive
Fc1ccc(Oc2ccnc3cc(Cl)cc(Cl)c23)cc1,20 µM (active),–
C=CCC1=C(C)[C@@H](OC(=O)[C@@H]2[C@@H](C=C(C)C)C2(C)C)CC1=O,5.86 µM (active),–
CCON=C(CC)C1=C(O)CC(c2c(C)cc(C)cc2C)CC1=O (stereo not given),–,inactive
